“And” between values parts separate entries of the source, which are not always exact repeats. Identical values can stand only once. Inconclusive results are not listed. The source made the active and inactive calls. How the source made its calls: active means hit-call score of the fitted dose curve at least 0.9, where 1 is the maximum; inconclusive means response in the unintended direction; inactive means score below 0.9.
assay: CCTE_Shafer_MEA_dev_AB: CCTE's Alamar Blue Assay for Cytotoxicity in the Neural Network Formation Assay, Shafer Lab (AID 2284083);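 further: twelve days of exposure from plating with re-dosing on DIV 5 and 9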
Protocol: CCTE_Shafer_MEA_dev assay is conducted using Axion Biosystems 48 well microelectrode array (MEA) plates and Maestro recording system. Each well of the MEA plate contains a grid of 16 microelectrodes embedded in the culture surface. Electrically active cells, such as neurons, can be cultured over the electrodes, and electrical activity in these cells can be recorded extracellularly. The spontaneous firing of neurons is captured from each electrode on a microsecond timescale providing both temporally and spatially precise data. […] The CCTE_Shafer_MEA_dev assay uses primary cultures of rat cortical neurons. Recordings are made on days post-plating 5, 7, 9 and 12. As these cultures mature over time, neural networks develop functional activity and form cohesive networks in which electrical activity can be highly coordinated. CCTE_Shafer_MEA_dev_AB is 1 of 19 assay components of the CCTE_Shafer_MEA_dev assay. It measures the resazurin reduction using fluorescence.Data from the assay component CCTE_Shafer_MEA_dev_AB was analyzed into 1 assay endpoint. This assay endpoint, CCTE_Shafer_MEA_dev_AB, was analyzed in the positive analysis fitting direction relative to DMSO as the negative control and baseline of activity. Using a type of viability reporter, loss-of-signal activity can be used to understand cell viability.
On the day prior to culture, each well was coated thoroughly with 150 uL of 0.05% polyethyleneimine (PEI, Sigma Cat P3143) in 50 mM HEPES (Sigma Cat H7523) at a pH of 8. The plate was incubated at 37C for one hour. PEI was rinsed out with 500 uL of sterile water three times. Plates were stored at 4C until the day of culture. This culture was plated at a seeding density of 1.5 x 10^5 cells/well on a 48-well MEA plate, prepared as described above. Cells were administered via a 25 uL media/laminin ([…]; Sigma Cat L2020-1MG) drop directly onto the microelectrode array, as adding the cells with the laminin results in better attachment than pre-coating with laminin. After 2 hours, an additional 475 uL of cortical media was added and the cells returned to the incubator. Exposure starts at day 0 of plating and is continued over twelve days of network development until the experiment is terminated. Cells are fed with fresh medium on DIV 5 and 9, following the recordings on those days. The entire volume of media in the well is exchanged and any vehicle or compound treatment is renewed. Complete details are found in OP-NHEERL/ISTD/SBB/TJS/2015-03-r0 (available on request, email shafer.tim@epa.gov). Measurement of the electrical activity is non-invasive, and recordings can be made from the same plate over multiple different days of the culture. In cortical neurons, this allows for the measurement of extracellular action potentials over the period during which networks form in the MEA plate.

Row | SMILES | outcome | AC50
1 | CCCCC(CC)CN1C(=O)C2C3C=CC(C3)C2C1=O (stereo unspecified) | inactive | –
2 | S=C(S)NCCNC(=S)S.[Mn+2].[S-]C([S-])=NCCN=C([S-])[S-].[Zn+2] | inactive | –
3 | S=C([S-])NCCNC(=S)[S-].[Mn+2] | inactive | –
4 | OB(O)O | inactive | –
5 | CC1(C)C(C=C(Cl)Cl)C1C(=O)OCc1cccc(Oc2ccccc2)c1 (stereo unspecified) | – | 26.4 µM (active) and 14.7 µM (active)
6 | CCCN(CCC)C(=O)SCC | inactive | –
7 | C#CCOC(=O)[C@@H](C)Oc1ccc(Oc2ncc(Cl)cc2F)cc1 | – | 10.1 nM (active)
8 | CSC(=O)c1cccc2nnsc12 | inactive | –
9 | Oc1ccc(C(c2ccc(O)cc2)C(Cl)(Cl)Cl)cc1 | inactive | –
10 | CCCCOCCOCCOCc1cc2c(cc1CCC)OCO2 | inactive | –
11 | Cc1nn(C)c(Oc2ccccc2)c1C=NOCc1ccc(C(=O)OC(C)(C)C)cc1 | – | 9.23 nM (active)

Source: PubChem BioAssay (EPA / NIEHS)
